Source: ChEMBL document CHEMBL3988442, “University of Dundee, Small-Polar-MMV Screening Library” (2021)
The campaign covered roughly 69,000 compounds. About 950 (1.4%) showed an effect of 50% or more. Only a selection was taken, and strong results are over-represented in it overall.

These molecules were tested on Mycobacterium tuberculosis (assay: Cornell M. t heat shock assay; also: in the data most compounds retested in dose-response had high values).
Type: functional, organism-based
Design: dose or concentration left out as unconfirmed

| Structure (SMILES) | Percent Effect [%] |
| --- | --- |
| Cc1nc(NCc2cccnc2)c2c(n1)c(C)nn2C | 15.35 |
| CCOc1ccc(CN2CCc3nc4ccsc4c(=O)n3CC2)cc1.Cl | 16.23 |
| CCCN1C[C@H]2CC[C@@H]1CN(c1nnc(C(C)C)s1)C2 | 23.85 |
| Cc1ccc(CNC(c2ccc(F)cc2)c2nccn2C)o1 (stereo not drawn) | 74.11 |
| Cc1nc(CN2CCOCC3(CCN(c4ccccn4)C3)C2)cs1.O=C(O)C(F)(F)F.O=C(O)C(F)(F)F (stereo not drawn) | -41.64 |
| Cl.c1cnc2c(c1)cc([C@@H]1CCCO1)n2CCN1CCCCC1 | -17.62 |
| Cc1cnnn1Cc1ncn2c1CN(Cc1cccs1)CCC2.O=C(O)C(F)(F)F | 1.772 |
| CC(C)CN1C(=O)C2(CCN(Cc3ccc(F)cc3)C2)c2ccccc21 (stereo not drawn) | 17.34 |
| CC(C)NC(=O)CCC(=O)N1CCC(c2noc3cc(F)ccc23)CC1 | 74.12 |
| Cc1c(NC(=O)c2ccc(Br)cc2)c(C(=O)N(C)C)nn1C | 5.328 |
| COc1cccc2[nH]c(C(=O)N3CCNCC3C(N)=O)cc12.Cl (stereo not drawn) | -10.67 |
| COCCNc1ncc(-c2cccc(F)c2)c(-c2nccn2C)n1 | -4.341 |
| COc1cc(C(=O)NS(=O)(=O)c2cccc(C#N)c2)cc(Cl)c1OC | -1.963 |
| Cc1nc(NC(=O)CCc2c(C)nc3cc(O)nn3c2C)sc1C | 27.32 |
| CC(C)Nc1nc(N2CCCC2)nc2c1CN(C(C)C)CC2 | 101.9 |
| Cc1ccc(C(=O)N2CCC3(CCN(C(=O)c4cccnc4)C3)CC2)o1.O=C(O)C(F)(F)F | 1.785 |
| COC(=O)CCc1c(C)nn(-c2nc(C)cc(=O)[nH]2)c1C | 103.1 |
| Cc1ccc(NCc2ccc(C#N)cc2)c(CN(C)C)c1 | -24.71 |
| Cc1ccc(C(C)N(C)Cc2nc3c(cnn3C)c(=O)[nH]2)c(C)c1 (stereo not drawn) | -15.24 |
| CCc1[nH]c2c(CNc3cc(C)nc(NC)n3)cc(C)cc2c1C | 100.4 |

| Structure (SMILES) | Percent Effect [%] |
| --- | --- |
| Cc1sc2c(C3CCNCC3)nc(Nc3cccc(F)c3)n2c1C.Cl | 26.64 |
| CC(NC(=O)NCc1ccccc1)(C(=O)O)c1ccco1 (stereo not drawn) | -8.455 |
| Cl.Cl.NCC1CN(c2ncnc3[nH]cnc23)CCO1 (stereo not drawn) | -17.53 |
| Cc1ccc(CNc2ccccc2-n2ccc(C)n2)nc1 | 73.74 |
| O=C(O)C(F)(F)F.c1ccc(CN2CCCn3nnc(CNc4ncccn4)c3C2)nc1 | 11.56 |
| CCn1ccc(NC(=O)CN2C(=O)C(C)(C)c3ccccc32)n1 | -16.77 |
| O=C(NC1CCCN(c2ccc(OC(F)F)cc2)C1)c1cnccn1 (stereo not drawn) | 27.97 |
| CCOC(=O)N1CCC2(CC1)N=C(CCC(C)C)NC2=O | 12.74 |
| O=C(Nc1c(N2CCCC2)cccc1N1CCCC1)c1ccccn1 | 104.6 |
| Cc1cc(CN2C[C@H]3CC[C@@H]2CN(C2Cc4ccccc4C2)C3)on1 | 16.59 |
| COc1ncc(CN2CCCC(c3[nH]ncc3S(C)(=O)=O)C2)cn1 (stereo not drawn) | -20.65 |
| CC(=O)N1CCC(c2nccnc2Nc2ncc(C)s2)CC1 | 55.53 |
| COCC1CN(S(=O)(=O)N(C)C)Cc2ncn(CC3CC3)c21.O=C(O)C(F)(F)F (stereo not drawn) | -32.61 |
| Cc1cccnc1C(Cc1ccsc1)NC(=O)Cn1cccnc1=O (stereo not drawn) | -0.9287 |
| Cc1ccc(CN2CCn3c(CNC(=O)c4cccn4C)cnc3C2)s1.O=C(O)C(F)(F)F | 7.209 |
| Cc1nccc(CN2CC[C@H](Oc3cccc(F)c3)[C@@](C)(O)C2)n1 | -10.08 |
| COc1ccccc1CNC(=O)C1=NN(c2ccc(C)cc2)C(=O)CN1 | 73.51 |
| Cn1cc(CN2CC[C@H]3O[C@H](C(=O)Nc4cnccn4)CC[C@H]32)cn1.O=C(O)C(F)(F)F | -14.77 |
| O=c1cc(C2CCNCC2)nc(CCc2ccccn2)[nH]1 | 6.043 |
| CCC1(CC)Cc2ccccc2-c2nc(NCCCO)[nH]c(=O)c21 | 0.6588 |

| Structure (SMILES) | Percent Effect [%] |
| --- | --- |
| CN(C)C(c1ccccn1)[C@H]1CC[C@H](CNC(=O)C2CCCC2)CC1 (stereo partly drawn) | 5.9375 |
| Cc1nc(C2CCCN2Cc2cc(Cl)c3c(c2)OCCCO3)no1 (stereo not drawn) | 45.55 |
| Cl.NCc1cc(-c2ccccc2)n2nccc2n1 | -2.564 |
| Cc1nc2ccccc2nc1CN1CCCC1Cn1cncn1 (stereo not drawn) | 3.442 |
| OC(CN1CCN(CC2CC2)CC1)c1ccc(Br)cc1 (stereo not drawn) | 6.961 |
| O=C(CN1CCN(c2ccc3nncn3n2)CC1)NC1CCCCC1 | 57.46 |
| COc1cc(N2C[C@H]3CCC[C@@H](CN(C)C)[C@H]3C2)ncn1.O=C(O)C(F)(F)F | -30.27 |
| Cc1nc2sccn2c1CN(CCCN(C)C)Cc1ccccn1.O=C(O)CC(O)(CC(=O)O)C(=O)O | -0.915 |
| CCc1nnc2n1CC(CNCc1ccncc1)CC2 (stereo not drawn) | 102.6 |
| O=C(c1ccc[nH]1)N1CCCn2c(CN3CCCCC3)nnc2C1 | 16.28 |
| Cc1cc2nc(C(C)C)cc(NCC(c3ccccn3)N(C)C)n2n1 (stereo not drawn) | 107.7 |
| Cc1cnn(CC2CN(Cc3nc(N)c4ccccc4n3)CCO2)c1 (stereo not drawn) | 8.088 |
| Cc1c(CN2CC[C@@H](N3CCC(O)CC3)[C@H](O)C2)[nH]c2ccc(Cl)cc12 | 15.96 |
| Cc1ccc2cc(CN(C)Cc3ccccn3)c(=O)[nH]c2c1 | -6.108 |
| CCOCCCn1c(NC(=O)c2cnc(C)cn2)nc2ccccc21 | 28.96 |
| CCn1c(CN(C)C)nnc1C1CCN(c2nccc(NC)n2)CC1 | -31.54 |
| CCc1ncnc2c1CCN(CC(=O)N(C)C)CC2.O=C(O)C(F)(F)F | -2.001 |
| Cn1cc(N2CC3(COCCN(Cc4ccccn4)C3)OCC2=O)cn1.O=C(O)C(F)(F)F (stereo not drawn) | -20.33 |
